Compound activity: PubChem, The Scripps Research Institute Molecular Screening Center
Shown are actives, neighbours in structure and some others; about 3% of the full set was active somewhere.
PP5 primary: PP5 (human) phosphatase inhibition. AID 1987. 320,000 compounds, 0.18% hits. purified PP5c, OMFP substrate fluorescence. inhibition, % at 6.7 µM;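 active means inhibition above the campaign's mean inhibition across all tested compounds plus 3 SD, cut at about 9.5% in these data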;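 further: 0% = DMSO only and 100% = 100 µM cantharidin control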
PAFAH2 FP inh: PAFAH2 (human) inhibition; recombinant PAFAH2, FP-rhodamine activity probe, fluorescence polarization; inhibition, % at 3.39 µM; 340,000 compounds, 0.99% hits; AID 492956;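 active means inhibition above the mean over all tested compounds plus 3 SD, cut at about 30% in these data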;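 further: inhibitors block probe labeling of enzyme so polarization drops; 0% = enzyme with DMSO and 100% = wells lacking PAFAH2 protein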
PAFAH1B2 inh: PAFAH1B2 (human) inhibition; inhibition, % at 3.39 µM; P68402; AID 492953; 340,000 compounds, 1.2% hits; recombinant PAFAH1B2, FP-rhodamine activity probe, fluorescence polarization;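 active means inhibition above the mean of all tested compounds plus 3 SD, cut at about 24% in these data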;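 further: 0% = enzyme with DMSO and 100% = wells lacking PAFAH1B2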
Target sequence (P68402 whole entry, looked up): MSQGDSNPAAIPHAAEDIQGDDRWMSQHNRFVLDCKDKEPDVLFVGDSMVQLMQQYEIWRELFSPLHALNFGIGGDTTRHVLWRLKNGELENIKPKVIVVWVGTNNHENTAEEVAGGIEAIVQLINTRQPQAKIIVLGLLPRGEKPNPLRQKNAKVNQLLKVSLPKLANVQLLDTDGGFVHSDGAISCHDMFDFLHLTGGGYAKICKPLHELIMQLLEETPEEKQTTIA
pPAFAH FP inh: pPAFAH (human) enzyme inhibition; Q13093; recombinant pPAFAH, FP-rhodamine probe fluorescence polarization; inhibition, % at 3.39 µM; 330,000 compounds, 1.5% hits; AID 463082;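 active means inhibition above the mean inhibition across the screen plus 3 SD, cut at about 25% in these data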;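 further: inhibitors block binding of the rhodamine activity-based probe so polarization drops; 0% = enzyme with DMSO and 100% = wells lacking pPAFAH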
PAFAH1B3 inh: inhibitors of human PAFAH1B3. 340,000 compounds, 0.28% hits. AID 492972. inhibition, % at 3.39 µM. recombinant PAFAH1B3, FP-rhodamine probe, fluorescence polarization. Q15102;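 active means inhibition above the screen-wide average of all tested compounds plus 3 SD, cut at about 25% in these data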;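 further: 0% = enzyme with DMSO only and 100% = wells lacking PAFAH1B3 protein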
Target sequence (Q15102 whole entry, looked up): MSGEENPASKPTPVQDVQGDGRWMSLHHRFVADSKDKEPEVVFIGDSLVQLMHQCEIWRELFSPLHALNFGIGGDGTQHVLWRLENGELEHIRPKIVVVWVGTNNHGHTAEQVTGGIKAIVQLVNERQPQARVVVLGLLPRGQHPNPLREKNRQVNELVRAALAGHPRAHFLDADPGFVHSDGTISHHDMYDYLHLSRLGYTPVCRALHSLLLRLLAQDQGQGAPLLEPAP
Fh CTSL1 inh: counter-screen for PFM18AAP inhibitors: inhibitors of F. hepatica cathepsin L1. recombinant F. hepatica cathepsin L1, Z-Leu-Arg-MCA fluorescence. inhibition, % at 5.96 µM. 300,000 compounds, 0.49% hits. AID 1906;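 active means inhibition above the mean of all tested compounds plus 3 SD, set per screening campaign, cut at about 17% in these data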;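 further: 0% = plate median of test compound wells and 100% = 1 µM Z-Phe-Ala-diazomethylketone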
Active calls of the source: *; / = no result shown.

SMILES | PP5 primary | PAFAH2 FP inh | PAFAH1B2 inh | pPAFAH FP inh | PAFAH1B3 inh | Fh CTSL1 inh
CC(/C=C/c1ccc(N(C)C)cc1)=N\N=C(/N)SC1CC(=O)N(c2ccc(C(=O)O)cc2)C1=O (configuration not stated) | 2.6 | 2.3 | -1.2 | 4.3 | 4.3 | 22.4*
O=C(O)c1ccc(N/N=C/c2ccc(OC(=O)c3ccccc3Cl)cc2)cc1 | 2.5 | 16.3 | -0.8 | 26.9* | 9.6 | 2.0
CNC(=O)Nc1cccc(-c2cc(-c3c(Cl)cccc3Cl)no2)c1 | 3.6 | -4.7 | -4.2 | 12.6 | -5.1 | -0.2
CC1CCCCC1NC(=O)CN1C(=O)NC(Cc2ccccc2)(Cc2ccccc2)C1=O (configuration not stated) | 0.3 | 4.7 | 9.0 | 4.8 | 7.8 | -2.4
COCCCNC(=O)c1ccc(N2CCCC2)c(NS(=O)(=O)c2ccc(C)cc2)c1 | 1.2 | 17.5 | -1.2 | 5.1 | 9.7 | -3.2
O=C(Nc1ccccc1Sc1ccccc1)c1ccccc1F | 1.4 | 0.8 | -2.6 | 31.1* | 8.6 | 3.0
Cc1ccc(C)c(NC(=O)CN(C)C(C)C(=O)N2CC(C)CC(C)C2)c1 (configuration not stated) | / | 0.5 | 4.0 | / | 5.5 | /
Cc1ccc(C(=O)N2CCN(c3ccc(NC(=S)NC(=O)Cc4ccccc4)cc3)CC2)cc1 | 1.8 | 5.5 | 0.8 | 25.1* | 9.4 | 1.2
C=CC[C@H](CC(=O)N(CCO)Cc1ccccc1)C(=O)N[C@H](COC(=O)[C@@H](CC=C)CC(=O)OC(C)(C)C)c1ccccc1 | / | 3.6 | 6.0 | 9.1 | 8.5 | /
Cc1ccc(Nc2c([N+](=O)[O-])c(=O)oc3ccccc23)cc1 | 2.2 | 0.9 | -1.7 | 4.3 | 12.4 | 0.8
CCCCCCSC1=C(C#N)C(c2ccccc2)CC(=O)N1 (configuration not stated) | 0.6 | 0.7 | 11.7 | 13.2 | 2.6 | 6.7
Cc1cc(N(CN2CCCC2=O)C(=O)c2ccc(OC(C)C)cc2)no1 | 1.1 | -8.7 | -0.6 | -5.4 | 1.2 | 19.4*
CN(C)CCN1C(=O)C(=O)/C(=C(/O)c2ccc(S(=O)(=O)N3CCOCC3)cc2)C1c1ccc(F)cc1 (configuration not stated) | 0.0 | 0.0 | 1.3 | 1.4 | 7.7 | 2.9
O=C(NC1CCCC1)C(c1ccc(F)cc1)N(Cc1ccc(F)cc1)C(=O)CCl (configuration not stated) | 1.2 | -0.4 | 16.8 | 0.7 | 3.8 | 50.7*
Cc1ccc(-c2c3c(nc4sc(C(N)=O)c(N)c24)CCC3)cc1 | 4.3 | 0.0 | -7.2 | 28.3* | 4.5 | -1.1
COC(=O)c1ccc(S(=O)(=O)NCc2ccc(OC)cc2)n1C | -1.2 | 3.6 | 28.7* | -0.1 | 6.8 | -1.4
CCC(=O)Nc1c(C#N)c2nc3ccccc3nc2n1-c1ccc(C)cc1 | / | 2.6 | 3.2 | / | 6.3 | /
COc1ccccc1-c1nnc(Sc2nc([N+](=O)[O-])nn2C)o1 | 0.0 | 5.0 | 3.2 | 5.3 | 14.0 | 76.6*
CC(=O)c1ccc(N(CC(=O)NC2CCCC2)C(=O)c2csnn2)cc1 | -2.0 | -8.8 | -2.8 | -2.9 | -3.3 | 2.8
COc1cccc(CCc2nnc(CCC(=O)NCCC3CCCCO3)o2)c1 (configuration not stated) | 1.7 | 5.8 | 1.1 | 3.4 | 5.8 | 0.4
O=C(COC(=O)CCc1c[nH]c(=O)[nH]1)Nc1ccccc1 | -0.1 | 33.8* | 0.9 | 2.1 | -0.8 | -12.4
Cc1ccc(CSCCNS(C)(=O)=O)cc1 | -2.3 | -4.2 | 14.7 | 0.8 | -2.8 | 2.3
CC(C)=CCc1cc(-c2oc3cc(O)cc(O)c3c(=O)c2O)ccc1O | 4.2 | -8.4 | 12.6 | 34.0* | 26.2* | -2.0
CCOC(=O)/C=C(\C)Sc1cc(O)c2ccccc2c1O | / | 30.6* | 19.0 | / | 36.5* | /
COc1cccc(NC(=O)c2ccc(N3C(=O)C4CCC(C)CC4C3=O)cc2)c1 (configuration not stated) | 0.7 | -3.6 | 7.6 | 4.3 | 13.0 | -0.3
SMILES | PP5 primary | PAFAH2 FP inh | PAFAH1B2 inh | pPAFAH FP inh | PAFAH1B3 inh | Fh CTSL1 inh
N#Cc1nc(N2CCCCC2)nc(N2CCOCC2)n1 | 2.5 | -2.6 | 2.7 | 4.5 | -0.2 | 75.9*
CC1CCc2cc(F)ccc2N1S(=O)(=O)c1ccc(Cl)nc1 (configuration not stated) | 3.7 | -4.4 | 29.0* | -3.7 | 6.5 | 0.2
COCCCNC(=S)N1CCN(C(c2ccccc2)c2ccccc2)CC1 | / | -23.5 | 5.4 | / | 5.4 | /
COc1ccc(Oc2cn[nH]c2-c2ccc(O)cc2O)cc1 | 2.7 | 3.0 | -0.9 | 8.7 | 11.9 | 2.5
NC(=O)c1sc2nc3c(c(-c4ccc(Cl)cc4)c2c1N)CCCC3 | 4.9 | 7.0 | 3.6 | 29.6* | 7.2 | -0.4
COc1ccc(CNC(=O)C(=O)NCCC2CCCCN2S(=O)(=O)c2cccs2)cc1 (configuration not stated) | -1.5 | -2.1 | 24.9* | 2.3 | -0.8 | 2.3
O=S(=O)(c1ccccc1)N1CCN(c2cccc(Cl)c2)CC1 | 4.1 | 7.0 | 3.3 | 9.3 | 6.6 | -1.8
Cn1cnnc1Sc1nc([N+](=O)[O-])nn1C | 3.1 | 3.8 | -3.2 | -0.7 | 8.9 | -8.4
O=C(/C=C/c1ccccc1Cl)NC1CCS(=O)(=O)C1 (configuration not stated) | 3.4 | 1.5 | 5.2 | -6.5 | 3.9 | 41.8*
Oc1ccc(C2=Nn3c(nnc3-c3ccco3)SC2)cc1O | 0.6 | 49.3* | 28.6* | 31.5* | 50.0* | -0.3
O=C(O)C(c1ccccc1)N1C(=O)/C(=C\c2ccc(O)c(O)c2)SC1=S (configuration not stated) | 3.1 | -11.2 | -80.0 | 30.2* | 0.2 | 0.0
CC1CCCC(NC(=O)COc2ncnc3ccccc23)C1C (configuration not stated) | / | 8.6 | 2.7 | -7.5 | 9.7 | /
O=S(=O)(c1ccccc1)N1CCC(=NO)CC1 | -1.6 | 9.6 | 8.2 | -1.4 | 10.4 | -3.6
Cc1cc(-c2ccccc2)c2ccc(NC(=O)C(C)(C)C)nc2n1 | 2.6 | -12.7 | 32.6* | 9.2 | 14.3 | -1.2
COc1ccc(CCNC(=O)CN2C(=O)COc3ccc(S(=O)(=O)N4CCOCC4)cc32)cc1OC | 1.5 | -0.9 | -2.0 | 2.1 | 9.7 | 2.6
CC(C)(C)OC(=O)N1CCC(NC(=O)c2nc[nH]c2C(=O)NCC(=O)OCc2ccccc2)CC1 | 1.4 | -2.6 | -4.0 | 32.6* | -0.3 | -2.0
Cc1cc(C(=O)CSc2cccc[n+]2[O-])c(C)n1-c1ccc(Br)cc1 | 2.6 | / | / | 44.2* | / | 1.8
NC(=O)c1ncn([C@@H]2O[C@H](CNC(=O)[C@H](N)CSCc3ccccc3)[C@@H](O)[C@H]2O)n1 | / | -1.5 | 3.7 | / | 9.2 | /
O=C(NCC1CCCO1)c1ccc2c(=O)n(CC3CCCO3)c(=S)[nH]c2c1 (configuration not stated) | 1.2 | 5.4 | 5.7 | 1.4 | 1.3 | 1.1
CN(C(=O)COC(=O)C1=COCCO1)C1(C#N)CCCCC1 | -0.7 | 9.3 | 1.5 | 1.3 | -2.2 | /
COc1ccccc1NC(=S)N(CCc1ccc(OC)c(OC)c1)Cc1ccccn1 | 2.8 | 1.0 | 1.1 | -3.0 | 4.3 | 17.6*
CC(C)CC(NC(=O)C1CCC(C)CC1)C(=O)NCc1ccco1 (configuration not stated) | 0.5 | 5.9 | 1.1 | 0.3 | 1.9 | 22.7*
